# The source made the active and inactive calls. Entries that show only a call come without a potency. Calls come from the whole dose curve; as a rule, active = well fitted activation curve with a large enough effect in the repeat runs; inconclusive = weak or mixed curves; inactive = flat fitted curve, though single readings scatter.
# Target: KiSS-1 receptor (Homo sapiens) (UniProt Q969F8)
# Test: Human kisspeptin (KISS1R) small molecule agonists, calcium flux assay in KISS1R-HEK293 cells (AID 1920064)
# Conditions: KISS1R-HEK293, calcium flux fluorescence, agonist; series mostly up to 76.8 µM
# Source text: National Center for Advancing Translational Sciences [NCATS]
# Division of Preclinical Innovation [DPI]
# U.S. Environmental Protection Agency [EPA]
# National Institutes of Environmental Health Sciences [NIEHS]
# National Toxicology Program [NTP]
# U.S. Food and Drug Administration [FDA]
# Kisspeptin and its receptor KISS1R play key roles in mammalian reproduction due to their involvement in the onset of puberty and control of the hypothalamic-pituitary-gonadal axis such as regulates GnRH release from the hypothalamus. The kisspeptin/KISS1R system also plays a direct role in peripheral organs (including the ovary, testis, uterus, and placenta) and is implicated in reproductive diseases such as miscarriage and polycystic ovary syndrome (PCOS). Abnormal KISS1R activity is associated with abnormal puberty, infertility, endometriosis, and hormone-dependent tumors. The KISS1 receptor (KISS1R, also called GPR54), a G-protein-coupled receptor (GPCR), acts (through phospholipase C) to increase intracellular inositol trisphosphate and then release intracellular calcium stores. Cell-based KISS1R-HEK293 assay is using HEK293 cells that have been genetically engineered to express the human KISS1R, which activity can be measured by calcium signaling. A compound/drug can activate (agonist) KISS1R that can be monitored by levels of intracellular calcium.
# KISS1R-HEK293 cells developed by Codex Corp contain human KISS1R gene, which was stably integrated into HEK 293 cells. The compound activation can be detected by fluorescence intensity via calcium flux assay. This cell line has been used to screen the Tox21 10K compound library to identify agonists of KISS1R.
# KISS1R-Hek293 cells were dispensed at 1500 cells/4uL/well in 1536-well black wall/clear bottom plates using a multidrop dispenser. After the assay plates were incubated at a 37 C/5% CO2 incubator for 18 hours, 4 microL of Calcium Dye Solution was added to each well. The plates were incubated at 37 C for 1 hour. And then 23 nL of compounds dissolved in DMSO, positive controls, or DMSO only was transferred to the assay plate by a pin tool station. The fluorescence intensity in the plates was measured using FDSS 7000EX kinetic plate reader with a filter set of Ex/Em=480/540 for 3 min at 1 sec intervals. Each test compound was measured at 15 concentrations and in triplicates.
# KiSS-1 receptor (Homo sapiens), sequence (Q969F8 whole entry, looked up): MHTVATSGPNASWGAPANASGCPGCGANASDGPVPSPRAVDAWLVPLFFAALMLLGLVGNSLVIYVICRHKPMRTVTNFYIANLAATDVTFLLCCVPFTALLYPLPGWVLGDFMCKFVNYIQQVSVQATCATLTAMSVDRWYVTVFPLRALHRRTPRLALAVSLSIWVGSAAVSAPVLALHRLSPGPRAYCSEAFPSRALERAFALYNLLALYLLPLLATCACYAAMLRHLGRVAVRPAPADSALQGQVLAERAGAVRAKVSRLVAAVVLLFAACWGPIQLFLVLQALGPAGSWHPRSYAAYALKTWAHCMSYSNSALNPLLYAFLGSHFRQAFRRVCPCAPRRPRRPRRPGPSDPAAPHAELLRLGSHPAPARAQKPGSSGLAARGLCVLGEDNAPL
SMILES,Potency,activation
CCO/C=C1\N=C(c2ccccc2)OC1=O,inactive,
CCc1cc(C(C)(C)C)c(O)c(C(C)(C)C)c1,inactive,
CC(C)C(C)(C)C(C)(C)C(C)(C)S,inactive,
C=CCCCCCCCCCCCCCC,,-0.0025% [at 15.8 µM] (inactive)
CC(C)COC(=O)CCCCC(=O)OCC(C)C,inactive,
Cc1ccccc1S,inactive,
Cc1cc(C)c(/C=C2\C(=O)Nc3ccccc32)[nH]1,inactive,
CCCC1CCOC(C)S1 (stereo not given),inactive,
CC1=Nc2ccc3ccccc3c2C1(C)C,inactive,
CCCCN(CCCC)C(=S)SSC(=S)N(CCCC)CCCC,inactive,
Cc1ccc(Nc2nccc(N(C)c3ccc4c(C)n(C)nc4c3)n2)cc1S(N)(=O)=O,inactive,
CCCCCCOC(=O)CC(CC(=O)OCCCCCC)(OC(=O)CCC)C(=O)OCCCCCC,inactive,
COc1nc(C)nc(Cl)c1NC1=NCCN1,inactive,
CC(=O)[O][Al],inactive,
CCCCCCCCCCCCCCCCCCNC(=O)OC1CCN(C(=O)OC[C@H](COC(=O)N(Cc2cccc[n+]2CC)C(=O)c2ccccc2OC)OC)CC1,inactive,
CSc1ccc(/C=C2/C(C)=C(CC(=O)O)c3cc(F)ccc32)cc1,inactive,
O=C(O)Cc1ccc(Cl)cc1Cl,inactive,
NCCCOCCOCCOCCCN,inactive,
CC[N+](CC)(CC(=O)Nc1c(C)cccc1C)Cc1ccccc1 (tested in a mixture with another compound),inactive,
CCCCCCNC(=O)n1cc(F)c(=O)[nH]c1=O,inactive,

SMILES,Potency,activation
O=Cc1ccc(O)c(O)c1O,inactive,
CNC1CCCN(c2c(F)cc3c(=O)c(C(=O)O)cn(C4CC4)c3c2OC)C1 (stereo not given),inactive,
CC(CSC(=O)c1ccccc1)C(=O)N1C[C@@H](Sc2ccccc2)C[C@H]1C(=O)O (stereo not given in full),,-0.676% [at 15.8 µM] (inactive)
CCOC(C)OCC,inactive,
CCC(C)Nc1ccc(NC(C)CC)cc1 (stereo not given),inactive,
CCc1oc2ccccc2c1C(=O)c1cc(Br)c(O)c(Br)c1,inactive,
Nc1c(Cl)cc(Cl)cc1[N+](=O)[O-],inactive,
O=C(Cl)c1cc(Cl)cc(Cl)c1,inactive,
CC(=O)CCC1=C(C)CCCC1(C)C,inactive,
CCCCCCCC/C=C\CCCCCCCC(=O)NCc1ccc(O)c(OC)c1,inactive,
CC(C)(C)c1ccc(OCC2CO2)cc1 (stereo not given),inactive,
O=C(O)COc1nn(Cc2ccccc2)c2ccccc12,inactive,
CCC(C)(C)OC,inactive,
CN(C)CCCCCCN(C)C,inactive,
CCN(CC)CCNC(C(=O)OCCC(C)C)c1ccccc1 (stereo not given),inactive,
Nc1ccc(C(=O)Nc2ccccc2N)cc1,inactive,
CCOc1ccc(OCC)c(Cl)c1,inactive,
CCCC(=O)O[C@]1(C(=O)CCl)[C@@H](C)C[C@H]2[C@@H]3CCC4=CC(=O)C=C[C@]4(C)[C@@]3(F)C(=O)C[C@@]21C,inactive,
OCc1cc(C(O)CNCCCCCCOCCCCc2ccccc2)ccc1O (stereo not given),inactive,
C=C1C(=C/C=C2\CCC[C@]3(C)[C@@H]([C@H](C)/C=C/[C@@H](O)C4CC4)CC[C@@H]23)C[C@@H](O)C[C@@H]1O,inactive,
